# Values joined by “and” are separate entries in the source; they are usually repeats but may differ in a detail not shown here. Identical values can stand only once. Counter-ions that a name gives are not always drawn. ± gives the standard deviation of the averaged measurements.
# System: HT-1080
# Assay: relative cell viability with RSL3 co-treatment (fraction of control); higher = stronger protection from RSL3-induced ferroptosis (higher viability)
# Conditions: 10 µM
# 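Note: viability read as CCK-8 absorbance at 450 nm in cells co-exposed to the GPX4 inhibitor RSL3, relative to a 0.01% DMSO vehicle control.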
row,SMILES,relative cell viability
1,Cc1nc(Nc2cnn(C3CCNCC3)c2)nc2c1N(C)C(=O)c1cc3ccccc3cc1N2C,0.627 ± 0.09
2,Cc1ccc(NC(=O)c2ccc(CN3CCN(C)CC3)cc2)cc1Nc1nc(-c2cccnc2)cs1 [Masitinib (AB1010)],0.67 ± 0.12
3,Cc1ccc(Nc2nccc(N(C)c3ccc4c(C)n(C)nc4c3)n2)cc1S(N)(=O)=O [Pazopanib],0.71 ± 0.12
4,O=C(Nc1cccc(Cl)c1)Nc1ncc(CCNc2ncnc3ccsc23)s1 [SNS-314 Mesylate],0.217 ± 0.015
5,O=C(Nc1nc2cccc(-c3ccc(CN4CCS(=O)(=O)CC4)cc3)n2n1)C1CC1 [Filgotinib (GLPG0634)],0.687 ± 0.035
6,C[C@@H]1CCN(C(=O)CC#N)C[C@@H]1N(C)c1ncnc2[nH]ccc12,0.75 and 0.64
7,NC1(c2ccc(-c3nc4ccn5c(=O)[nH]nc5c4cc3-c3ccccc3)cc2)CCC1,0.467 ± 0.1
8,O=c1c(-c2ccc(O)cc2)coc2cc(O)cc(O)c12 [Genistein],0.76 ± 0.07
9,O=C(Nc1cc(C(F)(F)F)cc(C(F)(F)F)c1)c1cc(Cl)ccc1O,0.537 ± 0.06
10,CCCCCCCCCCCCCCCCCCOP(=O)([O-])OC1CC[N+](C)(C)CC1 [Perifosine (KRX-0401)],0.463 ± 0.18
11,O=C(O)CCC(=O)Nc1ccc(Br)cn1 [Bikinin],0.723 ± 0.14
12,CC(C)CC(NC(=O)C(Cc1ccccc1)NC(=O)C(CCC(N)=O)NC(=O)C(Cc1ccc(O)cc1)NC(=O)C(C)NC(=O)CNC(=O)C(CCCCN)NC(=O)C(Cc1c[nH]c2ccccc12)NC(=O)C(NC(=O)C(Cc1c[nH]c2ccccc12)NC(=O)C(CCCCN)NC(=O)CNC(=O)C(CC(N)=O)NC(=O)C(CCC(=O)O)NC(=O)C(Cc1c[nH]c2ccccc12)NC(=O)C(NC(=O)C(Cc1c[nH]c2ccccc12)NC(=O)C(CO)NC(=O)CNC(=O)C1CCCN1C(=O)C(Cc1c[nH]c2ccccc12)NC(=O)C(CCC(N)=O)NC(=O)C(Cc1ccccc1)NC(=O)CNC(=O)C(N)Cc1c[nH]cn1)C(C)O)C(C)O)C(=O)NC(CCCCN)C(=O)NCC(=O)NCC(=O)NCC(=O)NCC(=O)NC(CO)C(=O)NC(CCCNC(=N)N)C(=O)NC(CCCNC(=N)N)C(=O)NC(CCCNC(=N)N)C(=O)NC(CCCNC(=N)N)C(=O)NC(CCCNC(=N)N)C(=O)NC(CCCNC(=N)N)C(=O)NC(CCCNC(=N)N)C(=O)NC(CCCNC(=N)N)C(=O)NC(CCCNC(=N)N)C(=O)O (centres undefined),0.7133 ± 0.0058
13,COc1ccc(Cl)cc1NC(=O)Nc1cc(C)nc2ccccc12,0.71 ± 0.017
14,Cn1c(=O)c(F)c(Nc2ccc(I)cc2F)c2c(=O)n(C[C@@H](O)CO)cnc21,0.71 ± 0.017
15,CN1CCC(COc2cnc(-c3cccc(Cn4nc(-c5cccc(C#N)c5)ccc4=O)c3)nc2)CC1,0.633 ± 0.067
16,Cc1ccc2nc(NCCN)c3ncc(C)n3c2c1,0.703 ± 0.015
17,Oc1ccc(-c2nc(-c3ccc(F)cc3)c(-c3ccncc3)[nH]2)cc1,0.717 ± 0.05
18,Cc1cc(N2CCOCC2)cc2[nH]c(-c3c(NC[C@@H](O)c4cccc(Cl)c4)cc[nH]c3=O)nc12,0.987 ± 0.15
19,CCNc1nc(Nc2cc(F)c(C(=O)N3CCOCC3)cc2OC)ncc1C(F)(F)F,0.69 ± 0.089
20,COc1cc2ncnc(Nc3ccc(F)c(Cl)c3)c2cc1NC(=O)/C=C/CN1CCCCC1,0.61 ± 0.046
21,O=C(Nc1c[nH]nc1-c1nc2ccc(CN3CCOCC3)cc2[nH]1)NC1CC1,0.35 ± 0.14
22,Cn1c(Nc2ccc(C(F)(F)F)cc2)nc2cc(Oc3ccnc(-c4ncc(C(F)(F)F)[nH]4)c3)ccc21,0.593 ± 0.091
23,CC(C)(C)c1cnc(CSc2cnc(NC(=O)C3CCNCC3)s2)o1,0.573 ± 0.05
24,Fc1cc(-c2cccc3ncc(-c4cnn(C5CCNCC5)c4)nc23)cc(F)c1CN1CCOCC1,0.787 ± 0.058
25,CCS(=O)(=O)c1cccc(-c2cc(C(=O)NC3CCN(C)CC3)c(C)c3[nH]c4ncc(C)cc4c23)c1,0.397 ± 0.046
26,COc1ccc(-c2ccc3c(N4CCOC[C@@H]4C)nc(N4CCOC[C@@H]4C)nc3n2)cc1CO,0.893 ± 0.13
27,COc1cc2nccc(Oc3ccc(NC(=O)Nc4cc(C)on4)c(Cl)c3)c2cc1OC [Tivozanib (AV-951)],0.23 ± 0.11
28,Cc1nc(NC(=O)N2CCC[C@H]2C(N)=O)sc1-c1ccnc(C(C)(C)C(F)(F)F)c1 [Alpelisib (BYL719)],0.827 ± 0.015
29,COC(=O)c1ccc2c(c1)NC(=O)/C2=C(\Nc1ccc(N(C)C(=O)CN2CCN(C)CC2)cc1)c1ccccc1 [Nintedanib (BIBF 1120)],0.9 ± 0.12

# Source: the supplement of paper PMC9588786
